DENV2 CPE – inhibitors of DENV2 cytopathic effect, primary screen, cell-based, plate reader, single concentration; CPE inhibition, % at 9.99 µM; 350,000 tested, 1.7% active; DENV2-infected cells, cytopathic effect rescue; AID 651640, 2012; in the data active means CPE inhibition above about 20%, passing the limit was not always enough; inconclusive means no clear call, values can overlap the other calls; tested in BHK-21 cells
PGC1a acetyl inh – inhibitors of PGC1a acetylation signal, primary screen, cell-based, U2OS, AlphaScreen, inhibitor mode; AID 651687, 2012; 350,000 tested, 0.17% active; AlphaScreen anti-acetyl-lysine; with virally co-expressed GCN5 acetyltransferase; inhibition, % at 15.6 µM;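 active means every replicate shows inhibition of at least 40%; inconclusive means mean inhibition at least 40% but some replicate below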
Ecoli rRNA inh – reduced GFP signal of wild-type E. coli, primary screen, bacterial rRNA inhibitor project, GFP/RFP fluorescence, OD600, single point. E. coli WT GFP vs humanized-ribosome RFP mutants, 24 h; hits give low values; DMSO median 0, no signal -100. GFP signal change (wild-type ribosome), % (concentration not given with the values). 350,000 tested, 1.6% active. AID 720706, 2013;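 active means significant combined selectivity score with lowered wild-type GFP, culture density cut under 30%, mutant RFP and density less affected; inactive means any of these conditions unmet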
ERAP1 inh – human ERAP1 aminopeptidase inhibitors, primary screen, biochemical, single point, plate reader; inhibition, % at 10.7 µM; Endoplasmic reticulum aminopeptidase 1 (Homo sapiens), Q9NZ08; recombinant ERAP1, Leu-AMC fluorescence, 60 min; 340,000 tested, 0.15% active;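 active means mean replicate inhibition of at least 30%, or all replicates individually reaching that 30% level; inactive means mean below 30% and not every replicate reaching it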
INS-1E GSIS act – GLuc luminescence reporter in INS-1E cells, primary screen for activators of glucose-dependent secretion of insulin | INS-1E GLuc reporter insulin secretion, 2-3 h | activation, % at 16.6 µM | 370,000 tested, 0.61% active;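 active means lowest replicate activation of at least 40%, so every replicate reaches that level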
CaV13 FRET inh – Disruptors of the CACNA1D IQ motif to Ca2+-dependent inactivation inhibitor domain association, primary screening, Förster resonance energy transfer in intact living … | 340,000 tested, 0.098% active | HEK cells, CFP/YFP FRET ICDI-IQ, plate reader, 10 min; percent FRET-ratio fall versus neutral wells | inhibition, % at 12.3 µM;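 active means mean replicate inhibition of at least 30% and at least 1% of replicates passing that level; inconclusive means only one of the two criteria is met; inactive means neither criterion is met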
Numbers stand for hits; i = inactive; ? = inconclusive; nt = no result shown; + = active, no number. Rows were chosen to be rich in hits. Some 3.2% of all compounds tested hit in one or more screens of this group.

SMILES	DENV2 CPE	PGC1a acetyl inh	Ecoli rRNA inh	ERAP1 inh	INS-1E GSIS act	CaV13 FRET inh
Cc1[nH]c2ccccc2c1/C=N/NC(=O)c1cc(C(C)(C)C)[nH]n1	57	i	i	i	nt	i
Cc1ccc(-c2nc(C#N)c(NCC3CCCO3)o2)cc1 (stereo unspecified)	i	i	-24	i	40	i
CN(C)C(=O)c1ccc(-c2ccc3c(c2)[C@@H]2[C@@H](CCN2C(=O)C2CC2)[C@H](CO)N3C)cc1	i	i	i	i	i	nt
COc1ccc(NC(=O)Nc2ccc3c(c2)C(=O)N([C@H](C)CO)C[C@@H](C)[C@@H](CN(C)S(=O)(=O)c2cccs2)O3)cc1	i	i	i	i	i	nt
CC(C)NC(=O)N(C)C[C@@H]1Oc2ccc(NC(=O)Nc3ccc(F)cc3)cc2CC(=O)N([C@@H](C)CO)C[C@H]1C	i	i	i	i	i	nt
CN(C)CCNc1ccc(CO)c2oc3ccc(O)cc3c(=O)c12	i	i	i	i	nt	i
Cc1cc(C(=O)Nc2cccc3c2O[C@@H](CN(C)Cc2ccccc2)[C@H](C)CN([C@H](C)CO)C3=O)n(C)n1	i	nt	i	i	i	nt
OC(c1ccccc1)(c1nc(-c2ccc(Cl)cc2)cs1)C(F)(F)F (stereo unspecified)	i	i	i	i	i	i
Cc1ccc(NC(=O)NC2CCCc3ccccc32)cc1 (stereo unspecified)	i	nt	i	i	i	i
OC[C@@H]1[C@@H](c2ccc(-c3cccc(F)c3)cc2)[C@@H]2CN(Cc3cncnc3)CCCCN12	46.7	i	i	i	i	nt
Cc1ccc(S(=O)(=O)Nc2ccc3c(c2)C(=O)N([C@@H](C)CO)C[C@@H](C)[C@@H](CN(C)S(=O)(=O)c2c(C)noc2C)OCCCC[C@@H](C)O3)cc1	28	i	i	i	i	nt
CCCCC[C@H]1CN(CCc2ccccc2)C(=O)[C@@H]1CC(=O)NCc1ccc(OC)cc1	24.0	i	i	i	i	i
COc1cccc(-c2ccc([C@H]3[C@@H](CO)N4C(=O)CN(C(=O)C5CCOCC5)C[C@@H]34)cc2)c1	32.9	i	i	i	i	nt
Cc1c2c(n3c(nc4ccccc43)c1C#N)N(CCN1CCOCC1)CC2	i	i	i	i	i	+
C[C@H]1CN([C@@H](C)CO)C(=O)Cc2cc(NC(=O)CCCCCC(=O)Nc3ccccc3N)ccc2O[C@@H]1CN(C)S(=O)(=O)c1ccccc1	79	i	i	i	i	nt
O=C(C[C@H]1C=C[C@@H](NC(=O)c2cccc(F)c2)[C@@H](CO)O1)NCc1ccc(Oc2ccccc2)cc1	i	i	i	i	i	nt
CCN(CC)c1ccc2c(C)c(Cl)c(=O)oc2c1	i	i	i	i	i	+
O=C(C[C@H]1CC[C@@H]2[C@H](COC[C@H](O)CN2S(=O)(=O)c2cccc(Cl)c2)O1)N1CCCCC1	i	i	i	nt	i	nt
CO[C@H]1CN(C)C(=O)c2cc(NC(C)=O)ccc2OC[C@H](C)N(C(=O)CN(C)C)C[C@H]1C	44	i	i	i	i	nt
O=C(NCC1CC1)[C@@H]1[C@@H](CO)[C@@H]2Cn3c(ccc(/C=C/c4ccccc4)c3=O)[C@H]1N2C(=O)C1CCC1	i	nt	i	i	i	nt
COc1ccc([N+](=O)[O-])c(S(=O)(=O)c2ccc(Cl)cc2)n1	i	45.3	i	i	59.1	i
CO[C@@H]1CN(C)C(=O)c2cc(NC(=O)Nc3ccc(Cl)cc3)ccc2OC[C@@H](C)N(C)C[C@@H]1C	i	i	i	i	i	nt
CN(Cc1ccc(OCC(O)CN(C)Cc2ccccc2)cc1)Cc1nccn1C (stereo unspecified)	i	i	i	i	47	i
COc1ccccc1/C=N/N(C(C)=O)c1nc(-c2ccc(F)cc2)cs1	nt	i	nt	nt	nt	i
O=C(O)c1ccc(S(=O)(=O)Nc2ccc(O)c(Sc3nc4ccccc4s3)c2)cc1	i	i	-23	i	i	i
O=C(C[C@H]1C=C[C@H](NC(=O)Nc2ccc3c(c2)OCO3)[C@@H](CO)O1)NCc1ccc2c(c1)OCO2	i	i	i	i	i	nt
COc1ccc(OCCn2c(N)nc3ccccc32)cc1	i	nt	i	i	i	i
COc1ccc2c3c(n(C)c2c1)[C@@H](CO)N(Cc1ccncc1)CC31CCN(C(=O)Nc2cccc(F)c2)CC1	i	i	i	i	i	nt
COc1ccc(-c2sc3ccc(OC)cc3c2C#CCCO)cc1	nt	i	i	i	i	nt
COc1ccc2c3c([nH]c2c1)[C@H](CO)N(Cc1ccccc1)CC31CN(CC2CC2)C1	nt	nt	i	nt	i	nt

Screening results deposited in PubChem by Broad Institute.
